PAFAH1B2 inh: PAFAH1B2 (human) inhibition | inhibition, % at 3.39 µM | 340,000 tested, 1.2% active | P68402 | AID 492953 | recombinant PAFAH1B2, FP-rhodamine activity probe, fluorescence polarization;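 active = inhibition above the mean of all tested compounds plus 3 SD, cut at about 24% in these data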;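 also: 0% = enzyme with DMSO and 100% = wells lacking PAFAH1B2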
Target sequence (P68402 whole entry, looked up): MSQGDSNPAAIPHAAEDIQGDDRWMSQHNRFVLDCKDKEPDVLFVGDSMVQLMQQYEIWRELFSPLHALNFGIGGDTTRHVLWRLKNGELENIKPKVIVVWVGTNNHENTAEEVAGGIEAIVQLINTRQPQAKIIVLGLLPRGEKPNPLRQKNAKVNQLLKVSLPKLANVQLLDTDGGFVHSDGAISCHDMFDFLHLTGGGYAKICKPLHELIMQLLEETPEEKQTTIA
rCAG RNA binder: molecules binding r(CAG) RNA repeats. inhibition, % at 3 µM. 370,000 tested, 1.3% active. r(CAG) RNA repeat, TO-PRO-1 dye displacement fluorescence. AID 651821;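 active = inhibition above the plate cutoff, the mean of all test compounds on that plate plus 3 SD, cut at about 35% in these data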;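 also: 0% = DMSO alone and 100% = 100 µM mitoxantrone as full dye displacement; higher means more dye released from RNA so lower well fluorescence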
PAFAH1B3 inh: blocks human PAF acetylhydrolase 1B catalytic subunit 3; 340,000 tested, 0.28% active; AID 492972; recombinant PAFAH1B3, FP-rhodamine probe, fluorescence polarization; inhibition, % at 3.39 µM; Q15102;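 active = inhibition above the screen-wide average of all tested compounds plus 3 SD, cut at about 25% in these data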;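 also: 0% = enzyme with DMSO only and 100% = wells lacking PAFAH1B3 protein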
Target sequence (Q15102 whole entry, looked up): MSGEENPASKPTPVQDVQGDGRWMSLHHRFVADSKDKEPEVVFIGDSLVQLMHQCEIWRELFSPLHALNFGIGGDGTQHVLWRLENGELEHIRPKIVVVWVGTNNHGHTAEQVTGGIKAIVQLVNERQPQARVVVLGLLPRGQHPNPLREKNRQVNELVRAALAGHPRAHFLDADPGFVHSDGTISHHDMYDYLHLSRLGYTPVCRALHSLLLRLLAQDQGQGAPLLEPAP
ZTA counter: ZTA (EBV) inhibition in EBNA-1 counter-screen. ZTA-DNA binding, fluorescence polarization. P03206. inhibition, % at 11 µM. 320,000 tested, 0.15% active. AID 2234; in the data active = inhibition above about 33%
Target sequence (P03206 whole entry, looked up): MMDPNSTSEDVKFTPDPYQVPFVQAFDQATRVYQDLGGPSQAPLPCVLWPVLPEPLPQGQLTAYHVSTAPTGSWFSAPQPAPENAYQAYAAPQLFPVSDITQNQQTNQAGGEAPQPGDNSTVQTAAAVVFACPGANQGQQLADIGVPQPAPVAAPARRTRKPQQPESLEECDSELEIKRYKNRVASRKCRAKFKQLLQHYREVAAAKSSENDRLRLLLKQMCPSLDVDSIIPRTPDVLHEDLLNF
EBNA-1 inh: blocks EBNA-1 binding to DNA; EBNA-1 DNA binding, fluorescence polarization; inhibition, % at 14.8 µM; 300,000 tested, 0.34% active; AID 1950; in the data active = inhibition above about 28%
PAFAH2 inh: inhibitors of human PAFAH2; AID 492956; recombinant PAFAH2, FP-rhodamine activity probe, fluorescence polarization; 340,000 tested, 0.99% active; inhibition, % at 3.39 µM;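 active = inhibition above the mean over all tested compounds plus 3 SD, cut at about 30% in these data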;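 also: inhibitors block probe labeling of enzyme so polarization drops; 0% = enzyme with DMSO and 100% = wells lacking PAFAH2 protein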
PAFAH1B3 confirm: PAFAH1B3 (human) inhibition, confirmed | shares compounds with PAFAH1B3 inh | recombinant PAFAH1B3, FP-Rh activity-based probe, fluorescence polarization | inhibition, % at 3.39 µM | 390 tested, 30% active | AID 493032;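 active = average inhibition over triplicate runs above the hit cutoff set in the earlier primary screen, cut at about 25% in these data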;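 also: 0% = enzyme with DMSO and 100% = wells lacking PAFAH1B3 protein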
rCAG binder conf: r(CAG) RNA repeat binding, confirmation | shares compounds with rCAG RNA binder | TO-PRO-1 dye displacement fluorescence | inhibition, % at 3 µM | 4,300 tested, 70% active | AID 652065;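 active = inhibition above a per-plate cutoff, the mean inhibition of sample wells plus 3 SD, cut at about 35% in these data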;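 also: loss of TO-PRO-1 fluorescence as compound displaces dye from 1x1 AA loop RNA; 0% = DMSO only wells and 100% = 100 µM mitoxantrone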
DNA CAG counter: counter-screen for rCAG RNA binders: DNA CAG dye complex inhibitors | shares compounds with rCAG RNA binder | d(CAG) DNA oligo TO-PRO-1 dye displacement, fluorescence | inhibition, % at 3 µM | 4,300 tested, 94% active | AID 652068;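 active = inhibition above its plate's cutoff, the mean test-well inhibition plus 3 SD, cut at about 4.8% in these data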;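 also: 0% = DNA dye mix with DMSO and 100% = 100 µM mitoxantrone; hits displace the dye from DNA and so lower well fluorescence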
An asterisk follows results filed as active; . = no result given. The list is not random: actives were taken first. Their share in the collection is about 2.9%.

SMILES	PAFAH1B2 inh	rCAG RNA binder	PAFAH1B3 inh	ZTA counter	EBNA-1 inh	PAFAH2 inh	PAFAH1B3 confirm	others
CC(C)c1ccc(NC(=O)CSc2nnc(-c3ccco3)n2C)cc1	.	1.7	.	.	.	.	.
C=CCn1c(NC(=O)c2ccccc2Cl)c(C#N)c2nc3ccccc3nc21	17.2	68.5*	60.4*	-0.5	2.5	5.9	7.8	rCAG binder conf=66.7*;DNA CAG counter=29.3*
Cc1nc2ccc(NC(=O)c3cc(F)cc(F)c3)cc2c(=O)[nH]1	.	2.0	.	.	.	.	.
O=C1C(Cl)=C(Nc2ccc(O)cc2)C(=O)c2ccccc21	13.4	0.8	26.9*	-10.3	-4.6	9.0	18.0
Cc1ccc(/C=C2\SC(=S)N(NS(=O)(=O)c3ccc(C)cc3)C2=O)cc1	5.4	8.2	9.5	14.1	10.5	9.2	.
CC1(Br)C(Sc2ccccc2[N+](=O)[O-])=Nc2ccccc21 (stereo not drawn)	.	7.8	.	.	.	.	.
O=C(COC(=O)c1ccc([N+](=O)[O-])s1)c1ccc[nH]1	7.0	6.8	32.8*	.	.	14.5	26.2*
O=C(Nc1ccc(F)c(Cl)c1)Nc1csc2ccccc12	17.7	12.8	30.4*	2.7	17.0	3.9	21.0
COc1ccc2nc(NNC(=O)c3cc(=O)c4ccccc4o3)sc2c1	2.7	36.1*	28.8*	6.8	-2.8	11.4	22.8	rCAG binder conf=55.0*;DNA CAG counter=19.2*
COc1ccc2[nH]c3c4c(ccc3c2c1)C(=O)C=CC4=O	17.0	43.5*	37.0*	.	.	16.4	17.4	rCAG binder conf=19.1;DNA CAG counter=14.8*
O=C(NN=C1CCCC1)c1cc(-c2ccc(F)cc2)nc2ccccc12	-2.5	14.7	-5.7	-3.0	4.5	2.9	.
CCn1c(=O)n(CC(=O)N2CCN(c3ccc(F)cc3)CC2)c(=O)c2ccccc21	.	1.5	.	.	.	.	.
CC(=O)N(C)C1=C(N2CCOCC2)C(=O)c2ccccc2C1=O	8.3	.	30.6*	-20.7	-12.1	3.3	12.4
CCc1ccc(NC(=O)NNC(=O)c2cc3ccccc3cc2O)cc1	8.3	28.0	13.4	-6.4	-1.6	-19.1	.
O=C1Nc2ccc(Br)cc2C12NNc1ccccc1O2 (stereo not drawn)	12.1	61.3*	27.4*	-14.8	-9.9	14.8	14.6	rCAG binder conf=57.9*;DNA CAG counter=47.5*
COC(=O)[C@]12C[C@H](CC(=O)N3CCCCC3)C(=O)N(Cc3cccc4ccccc34)C1=C[C@H](COCc1ccccc1)O[C@@H]2C	.	9.4	.	.	.	.	.
O=S(=O)(Nc1ccc(N=Nc2ccc(O)c3ccccc23)cc1)c1ccccc1	18.2	67.2*	36.0*	-12.4	-7.3	11.6	16.8	rCAG binder conf=65.3*;DNA CAG counter=31.8*
O=C1C=C(N2CCN(c3ccccn3)CC2)C(=O)c2c(O)ccc(O)c21	3.4	5.2	15.5	.	.	16.0	.
Cc1ccc(/C=C2/C(=O)c3ccc(C(=O)O)cc3C2=O)o1	14.4	32.1	25.8*	.	.	16.5	17.0
Cc1nn(-c2ccc(F)cc2)c2nc(N)c(C#N)c(-c3ccc(O)c(O)c3)c12	14.1	31.5	36.4*	.	.	4.6	-3.0
CC(=O)N(C1=C(N2CCOCC2)C(=O)c2ccccc2C1=O)c1ccc(C(=O)O)cc1	5.4	1.8	25.8*	-6.2	-3.6	3.2	15.6
Nc1nonc1N/N=C/c1c(O)ccc2ccccc12	15.5	40.4*	31.0*	-12.9	-3.8	18.4	16.9	rCAG binder conf=20.4;DNA CAG counter=15.0*
CC(=O)C(C(C)=O)C1(O)C(=O)c2ccccc2C1=O	15.7	-4.1	34.1*	13.6	1.1	-2.6	21.8
C/C(=N/Nc1ccc([N+](=O)[O-])cc1)c1c[nH]c2ccccc12	9.6	34.5	36.1*	.	.	3.4	15.9
Cc1noc(NS(=O)(=O)c2ccc(NC(=O)CSc3nc4ccccc4s3)cc2)c1C	28.1*	69.7*	7.2	-16.8	5.0	5.9	.	rCAG binder conf=60.8*;DNA CAG counter=25.2*
SMILES	PAFAH1B2 inh	rCAG RNA binder	PAFAH1B3 inh	ZTA counter	EBNA-1 inh	PAFAH2 inh	PAFAH1B3 confirm	others
COc1ccc(S(=O)(=O)Nc2cc(SCC(=O)O)c(O)c3ccccc23)cc1	19.0	37.7*	43.8*	13.0	-15.3	13.3	11.5	rCAG binder conf=48.5*;DNA CAG counter=18.3*
COc1ccccc1N1CCN(S(=O)(=O)CCNC(=O)C(C)Oc2ccccc2)CC1 (stereo not drawn)	.	0.2	.	.	.	.	.
O=C(O)c1cc(-c2ccc(Cl)c(Cl)c2)n(-c2ccccc2)n1	28.8*	41.1*	0.9	-14.8	-6.5	-1.8	.	rCAG binder conf=11.6;DNA CAG counter=0.2
CCC(=O)OCC(=O)Nc1cc(C)c(C)cc1[N+](=O)[O-]	8.5	-1.3	-0.1	1.6	-1.0	15.2	.
O=S1(=O)c2ccc(N3CC[C@@H](O)C3)cc2O[C@@H]2CCN1C2	.	4.8	.	.	.	.	.
O=C1c2cccc3c([N+](=O)[O-])ccc(c23)C(=O)N1Cc1cccnc1	19.9	-18.6	47.2*	.	.	6.0	47.5*
O=[N+]([O-])c1ccc(S(=O)(=O)NN=Cc2ccc3c(c2)OCO3)cc1	7.8	4.0	3.7	.	.	14.6	.
O=C1C(c2ccccc2)=[N+]([O-])c2ccccc21	4.9	-1.3	28.0*	-10.9	-3.3	17.8	13.0
O=C(CCn1ccnc1)Nc1ccc2ccccc2c1	3.8	-4.4	-2.6	4.6	1.5	3.8	.
O=C(NCCc1ccccc1F)c1cc2ccccn2n1	.	-0.9	.	.	.	.	.
O=C(O)c1ccccc1C(=O)N(Cc1ccccc1)Cc1ccccc1	8.2	4.8	3.2	-5.3	-6.7	-3.4	.
O=C1c2ccccc2S(=O)(=O)N1CCCN1C(=O)c2ccccc2S1(=O)=O	4.2	0.8	29.7*	.	.	-2.2	7.5
Cn1c(=O)oc2cc(S(=O)(=O)N3CCN(CCO)CC3)ccc21	.	0.3	.	.	.	.	.
COC(=O)[C@]12C[C@H](CC(=O)NCCCCc3ccccc3)C(=O)N(Cc3ccco3)C1=C[C@H](C(C)C)O[C@@H]2C1CC1	.	1.0	.	.	.	.	.
COC(=O)C1=CN(c2ccc(C(C)(C)C)cc2)C(N)=C(C#N)C1c1ccccc1F (stereo not drawn)	.	6.8	.	.	.	.	.
c1nc2nc3c(c(N4CCCC4)n2n1)CCCC3	.	2.0	.	.	.	.	.
CCc1ccc(NC(=O)NNC(=O)c2ccc3ccccc3c2O)cc1	12.3	29.4	36.3*	.	.	-6.0	74.0*
CC1CCCC(NC(=O)COC(=O)c2ccccc2Sc2ccccc2C#N)C1C (stereo not drawn)	1.3	-0.2	1.0	11.3	17.3	27.3	.
CCCC(=O)NC1=C(Cl)C(=O)c2ccccc2C1=O	5.9	1.0	37.6*	.	.	19.7	13.9
Cc1nnc(N2C(=O)c3cccc4c([N+](=O)[O-])ccc(c34)C2=O)s1	3.0	-0.9	28.6*	8.7	3.9	-5.0	22.9
O=C1C(NC(=O)C(F)(F)Br)CCCCN1Cc1cccc(C(F)(F)F)c1 (stereo not drawn)	.	-0.1	.	.	.	.	.
Cc1ccnc(N2C(=O)c3cccc4c([N+](=O)[O-])ccc(c34)C2=O)c1	1.4	-19.0	31.0*	8.0	-4.0	5.0	41.0*
